Laboratory results as given in the supplement of paper PMC11732987, “Enantioselective OTUD7B fragment discovery through chemoproteomics screening and high-throughput optimisation” (Communications Chemistry, 2025).

Key:
Test in all cases: log2 ratio of Biotin-Ahx-Ub-VS probe labelling (fragment/DMSO); higher = less target engagement (more negative = stronger competition), active = hit call of the paper (q ≤ 0.05, log2 ratio ≤ -1)
Settings in all cases: compound concentration: 200 uM; treatment time: 3 h
[1] = target: T1, USP42 (UniProt Q9H9J4)
T1 sequence (whole entry): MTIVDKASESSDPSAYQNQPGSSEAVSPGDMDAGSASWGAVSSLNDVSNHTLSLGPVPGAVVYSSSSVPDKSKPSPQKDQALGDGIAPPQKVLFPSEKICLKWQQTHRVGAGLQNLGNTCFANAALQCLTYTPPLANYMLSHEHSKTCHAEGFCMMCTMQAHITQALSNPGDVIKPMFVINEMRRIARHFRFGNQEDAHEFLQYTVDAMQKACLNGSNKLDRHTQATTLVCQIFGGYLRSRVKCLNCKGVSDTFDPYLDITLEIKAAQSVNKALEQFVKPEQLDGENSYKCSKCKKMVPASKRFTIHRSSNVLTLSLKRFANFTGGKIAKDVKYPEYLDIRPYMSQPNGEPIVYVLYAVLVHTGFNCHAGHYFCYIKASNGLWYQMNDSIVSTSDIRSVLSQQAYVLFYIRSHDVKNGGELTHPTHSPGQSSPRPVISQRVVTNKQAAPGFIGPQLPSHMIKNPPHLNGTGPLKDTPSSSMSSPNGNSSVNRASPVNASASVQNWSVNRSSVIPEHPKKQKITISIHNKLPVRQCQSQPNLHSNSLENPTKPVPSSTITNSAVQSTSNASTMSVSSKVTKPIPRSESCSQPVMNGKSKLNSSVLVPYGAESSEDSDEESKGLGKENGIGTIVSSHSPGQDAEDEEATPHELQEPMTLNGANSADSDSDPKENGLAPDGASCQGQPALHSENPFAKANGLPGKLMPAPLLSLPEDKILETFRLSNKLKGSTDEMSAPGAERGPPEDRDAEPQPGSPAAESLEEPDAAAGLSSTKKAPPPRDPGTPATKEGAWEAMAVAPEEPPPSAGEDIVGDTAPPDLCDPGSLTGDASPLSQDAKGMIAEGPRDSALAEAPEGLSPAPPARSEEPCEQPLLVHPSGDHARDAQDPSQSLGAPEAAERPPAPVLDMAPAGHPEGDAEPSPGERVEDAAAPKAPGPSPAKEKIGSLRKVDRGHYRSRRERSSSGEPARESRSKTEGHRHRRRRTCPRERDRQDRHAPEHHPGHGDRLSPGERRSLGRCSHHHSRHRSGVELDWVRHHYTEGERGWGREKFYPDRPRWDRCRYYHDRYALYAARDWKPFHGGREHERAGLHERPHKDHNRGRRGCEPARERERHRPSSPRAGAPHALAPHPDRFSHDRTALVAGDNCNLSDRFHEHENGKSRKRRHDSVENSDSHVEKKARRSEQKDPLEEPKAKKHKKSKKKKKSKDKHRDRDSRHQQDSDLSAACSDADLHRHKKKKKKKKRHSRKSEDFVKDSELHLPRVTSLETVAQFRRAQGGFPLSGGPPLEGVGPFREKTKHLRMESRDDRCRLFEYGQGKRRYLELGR
Procedure, shortened: (§1)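 HEK293T lysate (495 µg per sample, in Tris/CHAPS/IGEPAL buffer with protease inhibitors) was exposed in triplicate for 3 h to fragment at 200 µM or to vehicle, then to Biotin-Ahx-Ub-VS at 0.5 µM final for 1 h. Labelled DUBs were enriched on NeutrAvidin, digested with LysC and trypsin, and analysed by diaPASEF LC-MS/MS. Spectronaut label-free quantities were normalised to the global median, and values are average log2 ratios of fragment over vehicle from an unpaired t-test. Only proteins with ≥2 unique peptides were used.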

[2] = target: USP46 (UniProt P62068)
Chain of USP46 (P62068 whole entry): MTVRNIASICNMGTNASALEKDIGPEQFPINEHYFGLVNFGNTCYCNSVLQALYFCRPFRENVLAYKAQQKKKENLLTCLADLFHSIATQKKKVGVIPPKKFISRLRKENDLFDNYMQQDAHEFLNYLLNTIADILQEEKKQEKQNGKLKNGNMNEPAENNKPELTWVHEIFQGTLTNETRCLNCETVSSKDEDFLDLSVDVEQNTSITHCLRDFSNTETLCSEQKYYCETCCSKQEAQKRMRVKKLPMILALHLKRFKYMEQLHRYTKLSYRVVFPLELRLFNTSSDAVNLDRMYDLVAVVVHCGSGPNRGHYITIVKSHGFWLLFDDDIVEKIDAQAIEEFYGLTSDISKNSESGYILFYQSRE
Procedure, shortened: as §1

[3] = target: T2, USP47 (UniProt Q96K76)
T2 sequence (whole entry): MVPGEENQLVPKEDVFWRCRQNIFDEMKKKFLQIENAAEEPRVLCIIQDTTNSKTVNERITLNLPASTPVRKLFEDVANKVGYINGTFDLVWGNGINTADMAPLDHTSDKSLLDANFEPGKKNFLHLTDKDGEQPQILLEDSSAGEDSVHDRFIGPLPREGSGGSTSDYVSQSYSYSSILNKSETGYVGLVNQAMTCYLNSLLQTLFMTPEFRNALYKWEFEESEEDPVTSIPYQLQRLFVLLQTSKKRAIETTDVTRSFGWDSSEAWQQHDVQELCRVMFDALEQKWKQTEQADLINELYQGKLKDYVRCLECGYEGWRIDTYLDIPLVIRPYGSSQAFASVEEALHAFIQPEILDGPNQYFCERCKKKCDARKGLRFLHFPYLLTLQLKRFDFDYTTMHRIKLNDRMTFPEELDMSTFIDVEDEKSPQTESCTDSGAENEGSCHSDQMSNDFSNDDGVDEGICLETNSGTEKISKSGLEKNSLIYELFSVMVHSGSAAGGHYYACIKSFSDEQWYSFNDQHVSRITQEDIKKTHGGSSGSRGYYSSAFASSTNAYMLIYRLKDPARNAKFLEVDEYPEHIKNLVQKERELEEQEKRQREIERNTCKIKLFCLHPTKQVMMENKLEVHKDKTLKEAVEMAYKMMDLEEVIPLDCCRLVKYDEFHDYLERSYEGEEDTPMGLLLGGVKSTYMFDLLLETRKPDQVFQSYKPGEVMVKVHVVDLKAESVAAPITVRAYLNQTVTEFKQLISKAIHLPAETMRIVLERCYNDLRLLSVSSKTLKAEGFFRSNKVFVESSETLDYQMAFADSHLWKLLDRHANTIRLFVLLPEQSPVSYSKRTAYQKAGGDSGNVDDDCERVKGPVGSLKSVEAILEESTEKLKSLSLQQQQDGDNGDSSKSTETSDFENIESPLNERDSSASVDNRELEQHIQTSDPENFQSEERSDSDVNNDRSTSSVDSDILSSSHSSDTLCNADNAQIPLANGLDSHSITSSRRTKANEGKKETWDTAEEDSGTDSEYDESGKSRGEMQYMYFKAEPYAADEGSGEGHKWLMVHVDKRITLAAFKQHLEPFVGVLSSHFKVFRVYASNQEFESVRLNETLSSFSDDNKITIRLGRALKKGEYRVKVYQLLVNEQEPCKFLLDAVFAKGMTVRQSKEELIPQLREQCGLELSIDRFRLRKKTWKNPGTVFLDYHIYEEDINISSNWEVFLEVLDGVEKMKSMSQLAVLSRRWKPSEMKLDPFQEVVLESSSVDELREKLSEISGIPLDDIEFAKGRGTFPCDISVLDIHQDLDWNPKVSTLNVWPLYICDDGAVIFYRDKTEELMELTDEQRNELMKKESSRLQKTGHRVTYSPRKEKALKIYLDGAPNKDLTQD
Procedure, shortened: as §1

[4] = target: T3, USP48 (UniProt Q86UV5)
T3 sequence (whole entry): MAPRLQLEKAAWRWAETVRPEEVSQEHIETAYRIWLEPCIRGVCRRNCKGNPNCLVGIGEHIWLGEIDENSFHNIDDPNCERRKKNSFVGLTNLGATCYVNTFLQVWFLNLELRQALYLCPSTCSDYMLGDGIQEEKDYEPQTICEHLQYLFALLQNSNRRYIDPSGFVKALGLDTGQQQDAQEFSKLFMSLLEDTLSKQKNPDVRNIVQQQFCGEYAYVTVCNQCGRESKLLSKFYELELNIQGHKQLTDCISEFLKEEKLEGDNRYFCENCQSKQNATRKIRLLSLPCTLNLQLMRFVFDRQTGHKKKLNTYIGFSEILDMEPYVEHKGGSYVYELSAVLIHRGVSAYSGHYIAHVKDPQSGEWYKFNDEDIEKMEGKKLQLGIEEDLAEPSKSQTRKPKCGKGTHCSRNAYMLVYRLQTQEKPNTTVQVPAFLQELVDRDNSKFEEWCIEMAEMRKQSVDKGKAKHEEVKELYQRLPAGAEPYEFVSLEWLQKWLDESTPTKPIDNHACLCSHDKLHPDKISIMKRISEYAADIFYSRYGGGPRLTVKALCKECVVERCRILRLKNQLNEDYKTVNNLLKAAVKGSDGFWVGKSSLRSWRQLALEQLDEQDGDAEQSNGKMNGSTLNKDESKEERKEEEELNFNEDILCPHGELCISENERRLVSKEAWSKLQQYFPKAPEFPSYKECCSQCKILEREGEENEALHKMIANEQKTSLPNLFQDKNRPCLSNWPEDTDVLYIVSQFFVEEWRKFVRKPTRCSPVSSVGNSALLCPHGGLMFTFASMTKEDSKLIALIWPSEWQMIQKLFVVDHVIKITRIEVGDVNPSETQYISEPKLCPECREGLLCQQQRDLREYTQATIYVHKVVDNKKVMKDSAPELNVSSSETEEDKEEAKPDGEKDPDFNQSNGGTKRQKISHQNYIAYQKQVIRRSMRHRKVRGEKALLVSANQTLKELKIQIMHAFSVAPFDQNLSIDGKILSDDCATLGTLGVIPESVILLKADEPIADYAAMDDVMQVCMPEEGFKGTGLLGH
Procedure, shortened: as §1

[5] = target: T4, USP5 (UniProt P45974)
T4 sequence (whole entry): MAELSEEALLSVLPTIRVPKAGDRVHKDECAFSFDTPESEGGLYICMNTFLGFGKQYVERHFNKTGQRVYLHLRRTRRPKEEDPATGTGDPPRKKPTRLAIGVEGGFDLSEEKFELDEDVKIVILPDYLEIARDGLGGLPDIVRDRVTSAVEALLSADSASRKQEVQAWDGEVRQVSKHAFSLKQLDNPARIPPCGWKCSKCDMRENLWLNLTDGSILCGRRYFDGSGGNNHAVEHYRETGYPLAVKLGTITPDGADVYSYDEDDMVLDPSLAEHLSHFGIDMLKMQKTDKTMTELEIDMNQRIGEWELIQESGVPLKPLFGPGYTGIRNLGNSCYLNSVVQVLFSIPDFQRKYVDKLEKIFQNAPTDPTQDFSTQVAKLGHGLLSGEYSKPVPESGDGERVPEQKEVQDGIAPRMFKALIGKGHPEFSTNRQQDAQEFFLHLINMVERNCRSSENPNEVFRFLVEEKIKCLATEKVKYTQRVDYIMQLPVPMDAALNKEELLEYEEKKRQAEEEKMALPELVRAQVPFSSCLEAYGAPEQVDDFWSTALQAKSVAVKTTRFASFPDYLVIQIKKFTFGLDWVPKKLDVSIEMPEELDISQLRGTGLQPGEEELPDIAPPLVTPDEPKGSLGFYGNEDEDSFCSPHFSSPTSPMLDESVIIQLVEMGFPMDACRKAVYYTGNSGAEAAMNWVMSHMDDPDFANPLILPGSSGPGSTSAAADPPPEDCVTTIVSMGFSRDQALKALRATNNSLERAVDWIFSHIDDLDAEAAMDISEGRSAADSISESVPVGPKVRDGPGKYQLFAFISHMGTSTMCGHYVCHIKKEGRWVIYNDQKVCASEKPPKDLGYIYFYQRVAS
Procedure, shortened: as §1

[6] = target: USP54 (UniProt Q70EL1)
Chain of USP54 (Q70EL1 whole entry): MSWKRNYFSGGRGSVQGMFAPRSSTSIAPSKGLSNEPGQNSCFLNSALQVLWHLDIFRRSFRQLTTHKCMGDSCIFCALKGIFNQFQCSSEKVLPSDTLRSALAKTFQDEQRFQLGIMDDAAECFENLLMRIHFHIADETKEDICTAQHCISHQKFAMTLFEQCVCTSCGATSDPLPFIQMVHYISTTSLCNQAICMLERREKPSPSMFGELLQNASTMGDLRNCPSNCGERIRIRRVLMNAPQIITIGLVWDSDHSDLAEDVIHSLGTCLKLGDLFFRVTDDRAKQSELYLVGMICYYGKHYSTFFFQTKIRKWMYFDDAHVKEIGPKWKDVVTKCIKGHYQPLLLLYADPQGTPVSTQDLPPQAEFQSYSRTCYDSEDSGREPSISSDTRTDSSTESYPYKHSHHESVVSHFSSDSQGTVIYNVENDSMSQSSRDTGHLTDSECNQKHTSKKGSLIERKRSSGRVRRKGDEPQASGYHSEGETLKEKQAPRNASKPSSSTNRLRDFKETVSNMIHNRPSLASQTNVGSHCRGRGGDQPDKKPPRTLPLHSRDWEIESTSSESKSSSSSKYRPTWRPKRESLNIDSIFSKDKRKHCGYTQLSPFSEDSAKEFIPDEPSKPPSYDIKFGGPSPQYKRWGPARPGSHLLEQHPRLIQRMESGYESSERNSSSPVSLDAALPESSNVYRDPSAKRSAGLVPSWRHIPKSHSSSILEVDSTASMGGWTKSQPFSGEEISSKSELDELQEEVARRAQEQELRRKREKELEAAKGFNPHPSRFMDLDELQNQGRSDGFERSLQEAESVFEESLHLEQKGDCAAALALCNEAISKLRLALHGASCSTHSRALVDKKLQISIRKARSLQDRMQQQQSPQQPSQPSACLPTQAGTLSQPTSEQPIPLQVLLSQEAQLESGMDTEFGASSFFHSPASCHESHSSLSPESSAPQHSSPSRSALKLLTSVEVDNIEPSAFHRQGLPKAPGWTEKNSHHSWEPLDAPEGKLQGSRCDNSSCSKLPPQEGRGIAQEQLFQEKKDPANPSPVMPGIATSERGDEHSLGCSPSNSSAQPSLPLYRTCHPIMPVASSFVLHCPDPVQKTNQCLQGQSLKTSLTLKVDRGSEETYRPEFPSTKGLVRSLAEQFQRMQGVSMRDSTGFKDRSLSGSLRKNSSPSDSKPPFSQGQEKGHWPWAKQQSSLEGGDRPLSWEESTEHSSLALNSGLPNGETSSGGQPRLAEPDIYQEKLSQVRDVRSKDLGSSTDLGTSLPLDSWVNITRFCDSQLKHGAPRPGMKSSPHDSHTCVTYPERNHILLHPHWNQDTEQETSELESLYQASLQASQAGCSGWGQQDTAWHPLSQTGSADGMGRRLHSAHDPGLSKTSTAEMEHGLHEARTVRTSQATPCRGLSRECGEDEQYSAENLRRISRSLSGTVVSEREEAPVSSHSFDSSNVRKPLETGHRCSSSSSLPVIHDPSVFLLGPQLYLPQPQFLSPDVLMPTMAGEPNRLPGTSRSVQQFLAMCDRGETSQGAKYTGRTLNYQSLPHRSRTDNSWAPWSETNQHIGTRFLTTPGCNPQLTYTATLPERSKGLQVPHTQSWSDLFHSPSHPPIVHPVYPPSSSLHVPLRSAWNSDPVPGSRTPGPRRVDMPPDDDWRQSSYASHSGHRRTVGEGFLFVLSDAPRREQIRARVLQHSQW
Procedure, shortened: as §1

[7] = target: USP7 (UniProt Q93009)
Chain of USP7 (Q93009 whole entry, looked up): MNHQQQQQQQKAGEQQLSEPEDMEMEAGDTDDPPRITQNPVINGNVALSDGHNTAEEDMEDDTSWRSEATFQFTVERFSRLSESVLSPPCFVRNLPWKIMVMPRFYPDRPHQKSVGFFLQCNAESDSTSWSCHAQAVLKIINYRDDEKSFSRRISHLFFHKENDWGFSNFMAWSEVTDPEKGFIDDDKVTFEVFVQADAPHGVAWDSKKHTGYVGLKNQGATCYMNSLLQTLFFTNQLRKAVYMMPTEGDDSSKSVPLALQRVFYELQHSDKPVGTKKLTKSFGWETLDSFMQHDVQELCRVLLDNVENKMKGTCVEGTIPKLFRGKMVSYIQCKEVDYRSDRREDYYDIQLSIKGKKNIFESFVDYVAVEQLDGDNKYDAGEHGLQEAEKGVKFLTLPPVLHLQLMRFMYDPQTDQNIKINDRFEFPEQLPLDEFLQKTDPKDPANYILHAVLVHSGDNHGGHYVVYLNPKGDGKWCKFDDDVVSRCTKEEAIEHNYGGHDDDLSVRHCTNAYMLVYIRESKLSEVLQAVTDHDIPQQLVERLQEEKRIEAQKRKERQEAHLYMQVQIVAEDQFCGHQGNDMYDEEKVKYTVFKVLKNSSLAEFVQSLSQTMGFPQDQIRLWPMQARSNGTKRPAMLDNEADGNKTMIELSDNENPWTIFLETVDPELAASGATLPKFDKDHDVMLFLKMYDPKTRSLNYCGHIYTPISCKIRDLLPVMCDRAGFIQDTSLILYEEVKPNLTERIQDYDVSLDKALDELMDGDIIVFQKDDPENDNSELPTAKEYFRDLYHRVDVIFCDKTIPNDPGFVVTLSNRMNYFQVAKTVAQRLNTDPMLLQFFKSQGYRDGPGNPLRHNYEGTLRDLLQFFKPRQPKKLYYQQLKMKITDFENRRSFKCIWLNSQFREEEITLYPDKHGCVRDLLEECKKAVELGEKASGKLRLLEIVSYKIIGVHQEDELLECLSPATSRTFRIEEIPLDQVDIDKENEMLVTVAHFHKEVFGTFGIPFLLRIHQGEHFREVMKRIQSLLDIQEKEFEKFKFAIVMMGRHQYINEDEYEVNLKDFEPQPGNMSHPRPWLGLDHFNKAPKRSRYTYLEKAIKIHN
Procedure, shortened: as §1

[8] = target: T5, USP8 (UniProt P40818)
T5 sequence (whole entry): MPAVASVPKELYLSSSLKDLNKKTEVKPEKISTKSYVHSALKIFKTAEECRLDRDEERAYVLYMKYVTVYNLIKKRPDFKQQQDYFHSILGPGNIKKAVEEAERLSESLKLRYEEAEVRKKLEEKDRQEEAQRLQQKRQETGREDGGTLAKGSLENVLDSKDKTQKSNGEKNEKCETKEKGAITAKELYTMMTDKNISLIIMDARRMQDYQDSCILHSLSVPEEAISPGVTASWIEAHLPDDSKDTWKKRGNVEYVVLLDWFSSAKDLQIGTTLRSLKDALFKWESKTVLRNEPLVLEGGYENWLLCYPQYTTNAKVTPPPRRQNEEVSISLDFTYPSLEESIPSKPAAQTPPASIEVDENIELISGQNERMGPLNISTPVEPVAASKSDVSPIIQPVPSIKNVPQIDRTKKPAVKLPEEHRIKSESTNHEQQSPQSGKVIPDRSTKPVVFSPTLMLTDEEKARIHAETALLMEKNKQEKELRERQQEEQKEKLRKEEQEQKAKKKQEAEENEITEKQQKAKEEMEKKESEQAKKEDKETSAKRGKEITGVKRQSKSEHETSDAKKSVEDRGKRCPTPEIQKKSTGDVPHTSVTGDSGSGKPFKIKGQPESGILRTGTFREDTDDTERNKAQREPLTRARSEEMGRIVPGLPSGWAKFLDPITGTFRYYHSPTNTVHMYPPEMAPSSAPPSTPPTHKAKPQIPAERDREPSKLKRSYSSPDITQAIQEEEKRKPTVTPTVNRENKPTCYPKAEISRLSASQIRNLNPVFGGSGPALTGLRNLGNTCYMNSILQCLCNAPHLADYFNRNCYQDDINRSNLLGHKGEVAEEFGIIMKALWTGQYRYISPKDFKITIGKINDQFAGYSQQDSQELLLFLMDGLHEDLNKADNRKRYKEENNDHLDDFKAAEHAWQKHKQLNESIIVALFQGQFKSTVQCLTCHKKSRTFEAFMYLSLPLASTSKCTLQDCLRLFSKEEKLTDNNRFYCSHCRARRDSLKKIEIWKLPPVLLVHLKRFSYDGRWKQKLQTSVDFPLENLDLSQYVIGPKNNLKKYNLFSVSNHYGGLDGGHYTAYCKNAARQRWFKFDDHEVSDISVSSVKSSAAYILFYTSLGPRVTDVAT
Procedure, shortened: as §1

Measured: log2 ratio of Biotin-Ahx-Ub-VS probe labelling

COc1ccc(C2CCCN2C(=O)CCl)c(OC)c1 (stereo not drawn)
inactive: [1] 0.426 | [2] -0.295 | [3] -0.378 | [4] -0.744 | [5] 0.0602 | [6] 0.223 | [8] -0.00675
active: [7] -1.23
